Screening data from PubChem BioAssay.
TMEM16A inh = inhibitors of mouse TMEM16A calcium-activated chloride channel; 1.2% of 310,000 active; HEK293 TMEM16A/YFP iodide influx fluorescence, ionomycin; AID 588511; normalized B-score (activity score, 25-100; higher = stronger inhibition) at 10 µM;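 active = ratio plate-corrected score three or more library SD toward inhibition, starting fluorescence score within five deviations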;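 note: score derived from kinetic fluorescence span divided by baseline fluorescence per well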
PP5 primary = inhibitors of human protein phosphatase 5 (PP5). purified PP5c, OMFP substrate fluorescence. 0.18% of 320,000 active. AID 1987. P53041. inhibition, % at 6.7 µM;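 active = inhibition above the campaign's mean inhibition across all tested compounds plus 3 SD, cut at about 9.5% in these data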;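 note: 0% = DMSO only and 100% = 100 µM cantharidin control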
PP1 counter = blocks human PP1-alpha phosphatase, a PP5 counter-screen; P62136; purified PP1alpha, OMFP fluorescence; inhibition, % at 6.7 µM; 0.9% of 320,000 active;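 active = inhibition above the mean inhibition of all tested compounds plus 3 SD, computed separately for each screening campaign, cut at about 15% in these data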
Target sequence (P62136 whole entry, looked up): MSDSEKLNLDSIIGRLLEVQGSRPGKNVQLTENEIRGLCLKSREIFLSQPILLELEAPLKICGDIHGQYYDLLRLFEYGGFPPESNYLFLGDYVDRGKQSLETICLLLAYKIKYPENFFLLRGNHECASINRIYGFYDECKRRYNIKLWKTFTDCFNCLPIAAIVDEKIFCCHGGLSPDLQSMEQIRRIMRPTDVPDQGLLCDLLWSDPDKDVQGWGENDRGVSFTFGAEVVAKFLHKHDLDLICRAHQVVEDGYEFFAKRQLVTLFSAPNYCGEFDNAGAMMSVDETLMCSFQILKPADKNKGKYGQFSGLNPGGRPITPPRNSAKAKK
PREPL inhibitor = inhibitors of human prolyl oligopeptidase-like enzyme PREPL | Q4J6C6 | recombinant PREPL, fluorescence polarization activity-based probe | inhibition, % at 5.96 µM | 0.68% of 320,000 active | AID 2751; in the data active = inhibition above about 43%;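 note: 0% = enzyme with DMSO and 100% = wells lacking enzyme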
ANO1 activ = activators or potentiators of mouse TMEM16A chloride channel; Q8BHY3; HEK293 TMEM16A/YFP-H148Q/I152L, iodide quench fluorescence; active compounds read low; B-score at 10 µM; 0.3% of 340,000 active;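 active = fluorescence-ratio B-score plate-corrected deviation score at least 3 library SD below zero, with starting fluorescence score within 5 deviations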;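 note: channel opened by trigger with iodide after compound preincubation; score built on the fluorescence ratio of max minus min over baseline; more negative score means more quench and so TMEM16A activation or potentiation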
FID counter = fluorescent intercalator displacement, NS3 helicase counter-screen. DNA fluorescent intercalator displacement, fluorescence. inhibition, % at 7.9 µM. 0.17% of 290,000 active; in the data active = inhibition above about 37%;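 note: 0% = vehicle and 100% = reference compound; higher means more ethidium bromide displaced from hairpin DNA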
PP5 conf = confirmation of human PP5 phosphatase inhibitors; 22% of 460 active; shares compounds with PP5 primary; Purified PP5, fluorogenic phosphatase substrate, fluorescence; inhibition, % at 6.7 µM; in the data active = inhibition above about 9.5%
PP1 inh counter = counter-screen for PP5 inhibitors: human PP1 phosphatase inhibition. 4% of 460 active. AID 2355. PP1 enzyme, fluorescent phosphatase substrate. inhibition, % at 6.7 µM. shares compounds with PP5 primary; in the data active = inhibition above about 16%
PP1 confirm = human PP1 phosphatase inhibition, confirmation; AID 2358; inhibition, % at 6.7 µM; 52% of 1,900 active; shares compounds with PP1 counter; purified PP1alpha, OMFP substrate fluorescence;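 active = mean PP1 inhibition above a set limit taken from the earlier primary screen, cut at about 15% in these data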
PP5 counter = counter-screen for PP1 inhibitors: human PP5 phosphatase inhibition. AID 2360. purified PP5c, OMFP fluorescence. inhibition, % at 6.7 µM. shares compounds with PP1 counter. 4% of 1,900 active;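 active = mean PP5 inhibition over triplicate wells above about 9.5% taken from the earlier PP1 screen, limit read from the data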
TMEM16A reconf = reconfirmed blocker of mouse TMEM16A calcium-activated chloride channel. 39% of 2,300 active. shares compounds with TMEM16A inh. AID 652189. inhibition, % at 10 µM. HEK293 TMEM16A/YFP-H148Q, iodide quench fluorescence; ionomycin added to raise cell calcium;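 active = mean duplicate percent inhibition, scaled so buffer wells are 0 and the reference blocker 100, over three buffer SD above buffer mean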
TMEM16A Ca cntr = calcium mobilization counter-screen hit for TMEM16A inhibitor series; shares compounds with TMEM16A inh; TMEM16A/YFP HEK293, Fluo4 calcium mobilization; calcium response (% of ionomycin), % at 10 µM; 2% of 2,300 active; AID 652231;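 active = duplicate-averaged calcium signal over 20% of the ionomycin maximum, relative to buffer baseline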;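 note: each well's signal is peak minus trough fluorescence divided by its pre-addition baseline; 0% = buffer wells and 100% = ionomycin wells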
Parental YFP cnt = counter-screen for TMEM16A inhibitors: effect in parental YFP-HEK293 cells | shares compounds with TMEM16A inh | 2,300 tested, under 10 active | iodide YFP quench, ionomycin | YFP ratio F(max-min)/F0 at 10 µM | AID 652233;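 active = yellow fluorescent protein signal ratio exceeding the buffer control mean by over 5 SD of those controls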;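 note: ratio is mean of duplicate wells from kinetic YFP trace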
ClC-1 inh = blocks the rat ClC-1 voltage-dependent chloride channel. shares compounds with TMEM16A inh. CHO ClC-1-YFP, iodide influx fluorescence quench; iodide control reads 0, buffer control 100. ratio percent, % at 10 µM. 2,300 tested, under 10 active;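 active = duplicate-mean ratio percent above the mean of iodide-only control wells, which defines zero, plus 5 of their SD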;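 note: higher percent means stronger block of ClC-1 iodide influx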
Numbers without * were called inactive. Hits are enriched below; roughly 2.7% of the tested compounds scored in any of these assays.

Screening CCCc1cc(Nc2cccc(OCC)c2)n2ncnc2n1 returned TMEM16A inh inactive, PP5 primary 1, PP1 counter -3, PREPL inhibitor 22, ANO1 activ inactive and FID counter -27.
Screening O=c1cc(-c2ccccc2)nc2c(-c3ccccc3)c(C(F)(F)F)[nH]n12 returned TMEM16A inh 100*, PP5 primary 2, PP1 counter 33*, PREPL inhibitor -1, ANO1 activ inactive, FID counter -14, PP1 confirm 33*, PP5 counter 0, TMEM16A reconf 58%*, TMEM16A Ca cntr inactive, Parental YFP cnt -0.97 and ClC-1 inh -10.
Cc1ccccc1-c1cc2nc(C)c(Cl)c(=O)n2[nH]1 was read as TMEM16A inh inactive, PP5 primary 1, PP1 counter -1, PREPL inhibitor -1 and ANO1 activ inactive.
O=C(Nc1ccccc1C(=O)O)c1cccc(S(=O)(=O)Nc2ccc(Br)cc2)c1 was read as TMEM16A inh inactive, PP5 primary 2, PP1 counter 18*, PREPL inhibitor -3, ANO1 activ inactive, FID counter 12, PP1 confirm 10 and PP5 counter 0.
CCOc1cc(C2C(C(=O)c3ccco3)=C(O)C(=O)N2CCc2ccccc2)ccc1O (stereo unspecified) was read as TMEM16A inh inactive, PP5 primary 1, PP1 counter 20*, PREPL inhibitor 3, ANO1 activ inactive, FID counter -43, PP1 confirm 22* and PP5 counter -1.
Screening O=C(Nc1ccc(OC(F)(F)F)cc1)N1CCN(c2ccnc3cc(Cl)ccc23)CC1 returned TMEM16A inh 100*, PP5 primary 10*, PP1 counter 2, PREPL inhibitor 6, ANO1 activ inactive, FID counter -2, PP5 conf 5, PP1 inh counter 5, TMEM16A reconf inactive, TMEM16A Ca cntr inactive, Parental YFP cnt -1.1 and ClC-1 inh -22.
Screening O=C(Nc1ccccc1)Nc1nnc(-c2ccccc2)o1 returned TMEM16A inh inactive, PP5 primary 2, PP1 counter -2, PREPL inhibitor 7, ANO1 activ inactive and FID counter -3.
Screening Cn1c(=O)c(C(=O)c2ccccc2)nc2ccccc21 returned TMEM16A inh inactive, PP5 primary 3, PP1 counter -1, PREPL inhibitor -3, ANO1 activ inactive and FID counter -2.
For Cc1ccc(NC(=O)Nc2nnc(-c3ccncc3)s2)cc1C the results were TMEM16A inh 25*, PP5 primary 2, PP1 counter 25*, PREPL inhibitor 13, ANO1 activ inactive, FID counter -21, PP1 confirm 29*, PP5 counter -3, TMEM16A reconf inactive, TMEM16A Ca cntr inactive, Parental YFP cnt -0.97 and ClC-1 inh -4.
For C=CCOc1ccc(/C=C2\SC(=S)N(NS(=O)(=O)c3ccc(C)cc3)C2=O)cc1 the results were TMEM16A inh 100*, PP5 primary 2, PP1 counter 25*, PREPL inhibitor 5, ANO1 activ inactive, FID counter -19, PP1 confirm 17*, PP5 counter -1, TMEM16A reconf 72%*, TMEM16A Ca cntr inactive, Parental YFP cnt -0.99 and ClC-1 inh -60.
For O=[N+]([O-])c1ccc(N2N=C(c3ccco3)CC2c2ccccc2)cc1 (stereo unspecified) the results were TMEM16A inh inactive, PP5 primary -3, PP1 counter 19*, PREPL inhibitor 6, ANO1 activ inactive, FID counter -19, PP1 confirm 2, PP5 counter -4, TMEM16A reconf 27%*, TMEM16A Ca cntr inactive, Parental YFP cnt -0.81 and ClC-1 inh 8.
For N#Cc1nc(COc2cccc(Cl)c2)oc1NCc1ccco1 the results were TMEM16A inh inactive, PP5 primary 7, PP1 counter 3, PREPL inhibitor 6, ANO1 activ inactive, FID counter -12, TMEM16A reconf inactive, TMEM16A Ca cntr inactive, Parental YFP cnt -1.3 and ClC-1 inh -6.
COc1ccc(NC(=S)NC(NC(=O)c2cccc(Cl)c2)C(Cl)(Cl)Cl)c([N+](=O)[O-])c1 (stereo unspecified) was read as TMEM16A inh 25*, PP5 primary 4, PP1 counter 18*, PREPL inhibitor -7, ANO1 activ inactive, FID counter 18, PP1 confirm 6, PP5 counter 1, TMEM16A reconf inactive, TMEM16A Ca cntr inactive, Parental YFP cnt -1.2 and ClC-1 inh -12.
Cc1sc2ncn(CC(=O)OCC(=O)NC(C)(C)C)c(=O)c2c1C was read as TMEM16A inh inactive, PP5 primary -1, PP1 counter -4, PREPL inhibitor 10, FID counter -14, TMEM16A reconf inactive, TMEM16A Ca cntr inactive, Parental YFP cnt -1.1 and ClC-1 inh -5.
C=CCn1c(NC(=O)c2ccccc2Cl)c(C#N)c2nc3ccccc3nc21 was read as TMEM16A inh 100*, PP5 primary 11*, PP1 counter 7, PREPL inhibitor 27, ANO1 activ inactive, FID counter -25, PP5 conf 28*, PP1 inh counter 4, TMEM16A reconf 54%*, TMEM16A Ca cntr inactive, Parental YFP cnt -0.88 and ClC-1 inh -26.
For CCCCSc1nc(C)cc(SCC(=O)N/N=C/c2cccc(OC)c2O)n1 the results were TMEM16A inh 100*, PP5 primary 3, PP1 counter 21*, PREPL inhibitor 29, ANO1 activ inactive, FID counter -30, PP1 confirm 12 and PP5 counter 1.
`C=CCc1ccc(O)c(-c2cc(CC=C)ccc2O)c1` gave TMEM16A inh 100*, PP5 primary 11*, PP1 counter 6, PREPL inhibitor 3, ANO1 activ inactive, FID counter -10, PP5 conf 3, PP1 inh counter 6, TMEM16A reconf 32%*, TMEM16A Ca cntr inactive, Parental YFP cnt -0.88 and ClC-1 inh -4.
